From the supplement of paper PMC11732987, “Enantioselective OTUD7B fragment discovery through chemoproteomics screening and high-throughput optimisation” (Communications Chemistry, 2025)

Experiments:
Assay in all cases: log2 ratio of Biotin-Ahx-Ub-VS probe labelling (fragment/DMSO); higher = less target engagement (more negative = stronger competition), active = hit call of the paper (q ≤ 0.05, log2 ratio ≤ -1)
Settings in all cases: compound concentration: 200 uM; treatment time: 3 h
USP9X = USP9X (UniProt Q93008)
How it was run: (§1)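 In triplicate, 495 µg of HEK293T lysate per sample was incubated with fragment at 200 µM or vehicle for 3 h. Biotin-Ahx-Ub-VS was then added to 0.5 µM final for 1 h, and labelled DUBs were captured with NeutrAvidin, digested with LysC and trypsin, and measured by diaPASEF LC-MS/MS. Data are average log2 fragment/vehicle ratios by unpaired t-test from global-median-normalised Spectronaut label-free quantities, restricted to proteins with ≥2 unique peptides.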

UniProt O00487 = target: UniProt O00487
How it was run: as §1

UniProt O00507 = target: UniProt O00507
How it was run: as §1

UniProt P51784 = target: UniProt P51784
How it was run: as §1

UniProt Q5T2D3 = target: T1, UniProt Q5T2D3
T1 sequence (whole entry): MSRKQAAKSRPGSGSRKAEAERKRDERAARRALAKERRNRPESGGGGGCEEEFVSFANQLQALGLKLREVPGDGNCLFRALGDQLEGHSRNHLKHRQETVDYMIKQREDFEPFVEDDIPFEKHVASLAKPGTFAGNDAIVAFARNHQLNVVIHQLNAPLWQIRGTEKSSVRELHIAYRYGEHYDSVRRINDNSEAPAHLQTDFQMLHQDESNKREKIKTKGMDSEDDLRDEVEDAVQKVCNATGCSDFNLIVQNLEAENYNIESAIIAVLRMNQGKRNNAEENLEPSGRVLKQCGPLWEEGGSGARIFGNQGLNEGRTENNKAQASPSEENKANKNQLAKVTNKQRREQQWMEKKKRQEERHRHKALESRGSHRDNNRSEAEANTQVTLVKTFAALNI
How it was run: as §1

UniProt Q8TE49 = target: T2, UniProt Q8TE49
T2 sequence (whole entry): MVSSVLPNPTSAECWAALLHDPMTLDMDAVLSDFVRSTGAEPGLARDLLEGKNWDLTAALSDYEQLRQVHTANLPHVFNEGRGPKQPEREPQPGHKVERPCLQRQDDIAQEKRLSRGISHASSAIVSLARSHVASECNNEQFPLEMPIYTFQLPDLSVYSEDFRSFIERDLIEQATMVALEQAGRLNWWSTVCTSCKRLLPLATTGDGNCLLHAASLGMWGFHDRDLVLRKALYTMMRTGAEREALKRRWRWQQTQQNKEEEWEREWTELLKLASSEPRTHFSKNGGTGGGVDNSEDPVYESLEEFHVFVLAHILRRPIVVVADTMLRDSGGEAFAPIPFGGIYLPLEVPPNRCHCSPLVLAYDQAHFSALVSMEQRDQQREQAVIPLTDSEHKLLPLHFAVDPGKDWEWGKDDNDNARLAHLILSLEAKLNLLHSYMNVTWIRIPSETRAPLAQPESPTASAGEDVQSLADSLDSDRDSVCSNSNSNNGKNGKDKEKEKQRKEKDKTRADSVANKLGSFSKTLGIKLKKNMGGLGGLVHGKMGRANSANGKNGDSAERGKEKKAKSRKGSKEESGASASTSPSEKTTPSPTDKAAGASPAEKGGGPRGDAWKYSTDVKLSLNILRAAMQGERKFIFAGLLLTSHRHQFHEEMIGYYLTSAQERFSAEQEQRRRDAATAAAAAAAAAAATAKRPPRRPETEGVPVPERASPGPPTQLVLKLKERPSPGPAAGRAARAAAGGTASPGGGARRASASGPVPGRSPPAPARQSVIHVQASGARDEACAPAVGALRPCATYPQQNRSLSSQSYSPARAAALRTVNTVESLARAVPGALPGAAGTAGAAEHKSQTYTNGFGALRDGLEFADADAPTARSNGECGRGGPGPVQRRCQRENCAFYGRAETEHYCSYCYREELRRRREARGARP
How it was run: as §1

UniProt Q9P2H5 = target: T3, UniProt Q9P2H5
T3 sequence (whole entry): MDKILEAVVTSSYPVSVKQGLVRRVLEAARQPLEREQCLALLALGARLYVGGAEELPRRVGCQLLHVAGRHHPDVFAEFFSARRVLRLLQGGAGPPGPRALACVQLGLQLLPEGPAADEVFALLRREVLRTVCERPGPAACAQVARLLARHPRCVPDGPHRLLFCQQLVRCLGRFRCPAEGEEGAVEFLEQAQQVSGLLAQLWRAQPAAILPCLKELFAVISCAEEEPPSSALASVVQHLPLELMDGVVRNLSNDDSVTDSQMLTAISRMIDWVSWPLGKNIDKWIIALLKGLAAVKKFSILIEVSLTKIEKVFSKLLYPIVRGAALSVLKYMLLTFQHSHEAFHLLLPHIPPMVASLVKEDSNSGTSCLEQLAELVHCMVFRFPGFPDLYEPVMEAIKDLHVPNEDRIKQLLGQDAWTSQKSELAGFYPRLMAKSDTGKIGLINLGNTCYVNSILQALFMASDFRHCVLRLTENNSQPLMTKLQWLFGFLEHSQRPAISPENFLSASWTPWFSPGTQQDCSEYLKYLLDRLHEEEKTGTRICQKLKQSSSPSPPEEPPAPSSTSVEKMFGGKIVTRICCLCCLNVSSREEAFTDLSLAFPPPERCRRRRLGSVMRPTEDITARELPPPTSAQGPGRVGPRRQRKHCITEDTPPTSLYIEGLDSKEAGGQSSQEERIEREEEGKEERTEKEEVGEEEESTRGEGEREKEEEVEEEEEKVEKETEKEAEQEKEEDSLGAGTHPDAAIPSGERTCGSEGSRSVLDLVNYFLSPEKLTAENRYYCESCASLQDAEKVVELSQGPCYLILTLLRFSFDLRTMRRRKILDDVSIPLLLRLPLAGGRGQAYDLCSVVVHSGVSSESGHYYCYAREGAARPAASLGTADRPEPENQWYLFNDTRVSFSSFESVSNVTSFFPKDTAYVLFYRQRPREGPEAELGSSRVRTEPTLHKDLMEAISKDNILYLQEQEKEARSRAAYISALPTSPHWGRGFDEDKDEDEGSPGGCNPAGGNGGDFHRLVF
How it was run: as §1

UniProt Q9UGI0 = target: T4, UniProt Q9UGI0
T4 sequence (whole entry): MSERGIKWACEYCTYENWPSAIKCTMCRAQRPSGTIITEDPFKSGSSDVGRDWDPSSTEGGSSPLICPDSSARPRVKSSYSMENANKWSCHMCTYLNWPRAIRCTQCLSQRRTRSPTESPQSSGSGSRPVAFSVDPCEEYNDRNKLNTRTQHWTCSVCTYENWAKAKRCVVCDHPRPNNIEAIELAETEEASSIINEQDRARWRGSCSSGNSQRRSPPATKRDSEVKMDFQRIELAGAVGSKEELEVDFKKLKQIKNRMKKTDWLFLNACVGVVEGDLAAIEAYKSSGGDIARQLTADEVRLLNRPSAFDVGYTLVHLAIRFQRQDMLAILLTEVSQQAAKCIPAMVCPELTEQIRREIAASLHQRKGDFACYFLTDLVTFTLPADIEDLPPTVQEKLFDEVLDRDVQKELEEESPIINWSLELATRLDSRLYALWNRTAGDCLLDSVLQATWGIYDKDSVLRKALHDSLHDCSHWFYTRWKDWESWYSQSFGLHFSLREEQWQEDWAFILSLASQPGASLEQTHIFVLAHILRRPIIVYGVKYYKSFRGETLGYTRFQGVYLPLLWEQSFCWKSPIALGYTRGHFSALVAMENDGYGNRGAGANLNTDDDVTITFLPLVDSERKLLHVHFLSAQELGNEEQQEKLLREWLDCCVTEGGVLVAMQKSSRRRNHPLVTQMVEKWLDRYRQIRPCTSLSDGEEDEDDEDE
How it was run: as §1

YOD1 = target: T5, YOD1 (UniProt Q5VVQ6)
T5 sequence (whole entry): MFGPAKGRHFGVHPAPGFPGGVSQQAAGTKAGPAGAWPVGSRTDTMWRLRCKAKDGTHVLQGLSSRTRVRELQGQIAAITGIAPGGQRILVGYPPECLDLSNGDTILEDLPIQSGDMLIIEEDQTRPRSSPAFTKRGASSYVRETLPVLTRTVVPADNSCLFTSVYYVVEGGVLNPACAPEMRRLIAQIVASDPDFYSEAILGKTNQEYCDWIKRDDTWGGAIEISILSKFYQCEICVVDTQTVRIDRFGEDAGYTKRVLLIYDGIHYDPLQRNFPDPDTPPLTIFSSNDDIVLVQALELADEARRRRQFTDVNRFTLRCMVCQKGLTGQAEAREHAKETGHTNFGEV
How it was run: as §1

Measured: log2 ratio of Biotin-Ahx-Ub-VS probe labelling

UniProt O00487, sequence (O00487 whole entry): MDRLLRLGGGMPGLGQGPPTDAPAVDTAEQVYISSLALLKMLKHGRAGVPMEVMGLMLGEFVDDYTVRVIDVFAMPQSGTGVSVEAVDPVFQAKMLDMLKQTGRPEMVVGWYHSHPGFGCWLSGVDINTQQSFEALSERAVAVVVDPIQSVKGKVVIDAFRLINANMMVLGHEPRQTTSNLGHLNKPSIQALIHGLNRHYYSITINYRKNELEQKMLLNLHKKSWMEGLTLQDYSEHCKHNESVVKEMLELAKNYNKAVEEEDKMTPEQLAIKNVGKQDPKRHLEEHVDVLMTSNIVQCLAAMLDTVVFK
UniProt P51784, sequence (P51784 whole entry): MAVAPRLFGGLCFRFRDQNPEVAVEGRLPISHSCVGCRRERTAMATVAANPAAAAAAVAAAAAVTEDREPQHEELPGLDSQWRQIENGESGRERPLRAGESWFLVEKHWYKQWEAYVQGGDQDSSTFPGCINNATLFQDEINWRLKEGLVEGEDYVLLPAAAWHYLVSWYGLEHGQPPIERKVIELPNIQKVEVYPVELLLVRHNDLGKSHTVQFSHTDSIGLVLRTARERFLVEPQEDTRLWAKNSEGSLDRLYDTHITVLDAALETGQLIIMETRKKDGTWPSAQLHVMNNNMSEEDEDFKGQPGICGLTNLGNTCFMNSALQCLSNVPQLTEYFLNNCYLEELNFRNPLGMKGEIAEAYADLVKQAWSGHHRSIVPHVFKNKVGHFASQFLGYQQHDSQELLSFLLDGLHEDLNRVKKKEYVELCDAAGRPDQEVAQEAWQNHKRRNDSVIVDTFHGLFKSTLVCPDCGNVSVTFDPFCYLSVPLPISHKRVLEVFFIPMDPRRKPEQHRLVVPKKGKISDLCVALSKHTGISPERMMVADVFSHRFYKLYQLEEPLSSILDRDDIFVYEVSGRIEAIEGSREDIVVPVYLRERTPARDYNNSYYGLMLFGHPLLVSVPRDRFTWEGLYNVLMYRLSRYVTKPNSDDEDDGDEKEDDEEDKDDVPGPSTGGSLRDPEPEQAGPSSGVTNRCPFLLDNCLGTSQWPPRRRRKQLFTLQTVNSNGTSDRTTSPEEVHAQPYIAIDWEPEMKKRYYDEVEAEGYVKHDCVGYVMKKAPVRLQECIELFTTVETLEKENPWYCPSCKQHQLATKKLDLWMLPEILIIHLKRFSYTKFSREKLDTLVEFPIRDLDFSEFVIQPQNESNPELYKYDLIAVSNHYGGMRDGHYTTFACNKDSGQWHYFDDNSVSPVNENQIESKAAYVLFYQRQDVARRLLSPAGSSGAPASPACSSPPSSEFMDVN
UniProt O00507, sequence (O00507 whole entry): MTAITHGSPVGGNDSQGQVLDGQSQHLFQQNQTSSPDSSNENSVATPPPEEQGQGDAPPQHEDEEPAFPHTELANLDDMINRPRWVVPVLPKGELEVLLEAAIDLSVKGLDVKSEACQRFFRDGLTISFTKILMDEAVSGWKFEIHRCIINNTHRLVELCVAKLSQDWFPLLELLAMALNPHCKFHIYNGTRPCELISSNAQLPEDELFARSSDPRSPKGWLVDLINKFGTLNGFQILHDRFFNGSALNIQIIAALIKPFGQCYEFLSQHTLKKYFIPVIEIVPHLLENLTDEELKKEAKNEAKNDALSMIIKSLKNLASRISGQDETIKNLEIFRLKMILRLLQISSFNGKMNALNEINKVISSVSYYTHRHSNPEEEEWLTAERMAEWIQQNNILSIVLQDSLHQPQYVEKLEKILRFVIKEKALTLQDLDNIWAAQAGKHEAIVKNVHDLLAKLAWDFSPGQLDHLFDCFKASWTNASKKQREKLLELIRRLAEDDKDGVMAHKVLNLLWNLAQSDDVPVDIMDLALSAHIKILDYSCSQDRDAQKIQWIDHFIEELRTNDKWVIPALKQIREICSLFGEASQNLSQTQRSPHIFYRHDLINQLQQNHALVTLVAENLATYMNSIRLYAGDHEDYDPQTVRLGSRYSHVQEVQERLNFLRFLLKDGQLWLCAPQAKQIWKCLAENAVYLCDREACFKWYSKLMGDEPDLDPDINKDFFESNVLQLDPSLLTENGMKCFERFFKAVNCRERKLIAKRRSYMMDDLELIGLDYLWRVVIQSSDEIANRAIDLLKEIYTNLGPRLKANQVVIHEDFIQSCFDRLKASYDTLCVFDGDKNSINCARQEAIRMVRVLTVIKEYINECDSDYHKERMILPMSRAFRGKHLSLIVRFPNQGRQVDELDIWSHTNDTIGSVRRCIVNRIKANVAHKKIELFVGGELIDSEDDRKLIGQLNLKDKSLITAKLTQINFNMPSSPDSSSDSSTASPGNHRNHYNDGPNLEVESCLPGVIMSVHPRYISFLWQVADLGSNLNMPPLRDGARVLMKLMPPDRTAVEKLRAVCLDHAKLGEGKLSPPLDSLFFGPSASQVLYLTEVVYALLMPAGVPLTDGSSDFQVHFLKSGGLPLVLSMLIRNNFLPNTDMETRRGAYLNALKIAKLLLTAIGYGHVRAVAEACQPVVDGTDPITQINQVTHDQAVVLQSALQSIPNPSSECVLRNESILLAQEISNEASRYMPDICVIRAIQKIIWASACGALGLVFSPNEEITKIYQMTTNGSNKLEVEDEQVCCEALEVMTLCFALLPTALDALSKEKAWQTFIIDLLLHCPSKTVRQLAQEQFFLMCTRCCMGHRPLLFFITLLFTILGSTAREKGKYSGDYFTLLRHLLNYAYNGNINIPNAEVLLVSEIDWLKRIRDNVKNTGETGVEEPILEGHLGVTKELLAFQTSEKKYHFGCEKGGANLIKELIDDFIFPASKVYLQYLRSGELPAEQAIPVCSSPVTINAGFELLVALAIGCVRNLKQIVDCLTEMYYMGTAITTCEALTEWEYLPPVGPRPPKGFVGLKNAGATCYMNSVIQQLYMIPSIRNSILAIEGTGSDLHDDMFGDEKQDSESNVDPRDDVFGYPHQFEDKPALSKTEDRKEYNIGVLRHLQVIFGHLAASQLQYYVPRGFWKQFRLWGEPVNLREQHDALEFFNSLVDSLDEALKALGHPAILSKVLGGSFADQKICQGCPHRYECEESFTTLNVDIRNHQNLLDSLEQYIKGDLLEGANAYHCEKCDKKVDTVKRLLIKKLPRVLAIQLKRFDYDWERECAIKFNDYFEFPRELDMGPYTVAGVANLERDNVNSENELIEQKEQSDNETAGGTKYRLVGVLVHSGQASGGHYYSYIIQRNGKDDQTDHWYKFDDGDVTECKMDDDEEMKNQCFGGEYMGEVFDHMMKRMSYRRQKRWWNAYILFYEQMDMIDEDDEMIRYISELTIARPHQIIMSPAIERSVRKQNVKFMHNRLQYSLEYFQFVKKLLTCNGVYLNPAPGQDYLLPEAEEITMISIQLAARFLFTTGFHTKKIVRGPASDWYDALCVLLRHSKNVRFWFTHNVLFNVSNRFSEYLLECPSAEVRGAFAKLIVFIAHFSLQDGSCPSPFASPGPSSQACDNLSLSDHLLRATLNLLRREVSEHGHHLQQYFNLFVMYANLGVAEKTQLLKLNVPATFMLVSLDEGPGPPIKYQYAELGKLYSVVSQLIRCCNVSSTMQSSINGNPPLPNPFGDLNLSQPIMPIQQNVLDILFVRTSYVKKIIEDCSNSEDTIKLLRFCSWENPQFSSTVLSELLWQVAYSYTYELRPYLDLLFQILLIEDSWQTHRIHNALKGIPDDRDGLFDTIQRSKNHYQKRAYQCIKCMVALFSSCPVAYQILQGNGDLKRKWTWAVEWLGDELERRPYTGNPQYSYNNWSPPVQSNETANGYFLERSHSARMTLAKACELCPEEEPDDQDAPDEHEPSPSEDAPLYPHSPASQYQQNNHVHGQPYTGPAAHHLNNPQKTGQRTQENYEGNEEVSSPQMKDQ

Cc1cc(CC(C)NC(=O)CCl)n[nH]1 (centres undefined)
inactive: USP9X -0.345 | UniProt O00487 -0.0204 | UniProt O00507 -0.165 | UniProt P51784 -0.131 | UniProt Q5T2D3 -0.595 | UniProt Q8TE49 0.0154 | UniProt Q9P2H5 -0.232 | UniProt Q9UGI0 -0.68 | YOD1 0.241
